# PubChem BioAssay
# Calls of active or inactive are those of the source.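 Rule for the calls, unless noted: active = fluorescence slope higher than the sample average by over 3 SD (cut at about -0.22 in these data, passing the limit was not always enough); inactive = the rest.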
# What was measured:
# [1] = inhibitors of TNFa-induced NFkB p65 translocation, primary screen, imaging, HUVEC, MLSMR starter and 10KST1 sets (AID 438;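 active = inhibition above 20% together with a positive visual image hit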;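 note: compound added about 3h40 before a 20 min TNFalpha stimulation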;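 for inhibition: signal is the nuclear over cytoplasmic p65 intensity ratio per well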); details: HUVEC TNFa-induced p65 nuclear translocation; cell count: measured here: nuclei count (cytotoxicity indicator), at 2.08 µM; inhibition: at 2 µM, stronger effect = higher value, 0% TNFa-plus-vehicle, 100% no-TNFa wells
# [2] = inhibitors of mutant huntingtin aggregation, primary screen, imaging, exon1htt(103Q)mCFP cells, high-content imaging (AID 483;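 active = visual image review flags a hit and inhibition of aggregation exceeds 20%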;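 note: compound exposure lasted 3 days before fixation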;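 for nuclei count: percent of the per-plate median nuclei count of sample wells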); details: exon1htt(103Q)mCFP cell line, aggregate imaging, at 2 µM; inhibition of aggregation: stronger effect = higher value; nuclei count: measured here: cell count, toxicity
# [3] = inhibitors of E-selectin induction by TNFa, primary screen, imaging, HUVEC, immunofluorescence, MLSMR starter and 10KST1 sets (AID 487;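 active = visually confirmed hit in the image check and inhibition above 20%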;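 for inhibition: signal is fraction of cell area covered by stained E-selectin grains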;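 for nuclei count: 100% = median nuclei count of all wells on the same plate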); details: HUVEC TNFalpha-induced E-selectin immunofluorescence imaging, at 2 µM; inhibition: stronger effect = higher value; nuclei count: measured here: cell number, toxicity
# [4] = target: Voltage-gated potassium channel subunit beta-2 (Rattus norvegicus) (UniProt P62483); test: KvBeta enzyme negative modulators, primary screen, biochemical, NADPH fluorescence (AID 622); details: recombinant KvBeta, 4-cyanobenzaldehyde reduction, at 10 µM, stronger effect = higher value;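 note: slope of raw intensity against log time taken from 70 to 1610 s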
# [5] = target: Voltage-gated potassium channel subunit beta-2 (Rattus norvegicus) (UniProt P62483); test: KvBeta positive modulators, primary screen, biochemical, NADPH fluorescence (AID 623;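 active = NADPH fluorescence slope more negative than the mean of all samples by about 3 SD, 99.7% confidence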;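 note: fluorescence intensity change per second fitted from 20 to 320 s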); details: Recombinant KvBeta, NADPH fluorescence decrease slope, 10 min; at 10 µM; stronger effect = lower value
# [6] = target: Alpha-2C adrenergic receptor (Homo sapiens) (UniProt P18825); test: modulators of alpha2C/GIRK thallium flux, primary screen, cell-based, HEK293 alpha2C/GIRK1/2 (AID 624;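 active = fluorescence slope after compound addition differing from the mean of all screened samples at 99.7% confidence, in either direction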;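 note: slope of fluorescence ratio to pre-addition baseline per second over 15 to 24 s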); details: thallium flux BTC fluorescence, at 10 µM, actives lie on both sides
# [7] = inhibitors of Sendai virus-induced IRF3 signaling, primary screen, TLR/RLR signaling modifier project, cell-based, Sendai virus stimulus, luciferase, 10K MLSCN set (AID 602276;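 active = inhibition at or above 50% at 10 µM; inactive = inhibition below 50%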;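 note: firefly luciferase from ISG56 promoter only with Renilla not read in this screen; 0% = Sendai virus plus DMSO and 100% = medium plus DMSO without virus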); details: HEK293 RL24 IRF3 luciferase reporter, at 10 µM, stronger effect = higher value
# [8] = inhibitors of poly I:C-induced TLR3 signaling, primary screen, cell-based, poly I:C stimulus, luciferase, 10K MLSCN set (AID 602277;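 active = inhibition of the reporter signal at or above 50%; inactive = inhibition below 50%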); details: HEK293-TLR3 RL24 IRF3 luciferase reporter, at 10 µM, stronger effect = higher value
# [9] = DUSP6 inhibitors restoring Erk phosphorylation by chemical complementation, primary imaging in DUSP6-transfected HeLa (AID 609;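 active = compounds giving at least 50% inhibition in the cell-based MKP-3 phosphatase rescue imaging test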;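 for inhibition: phospho-Erk level distribution per well compared with pooled transfected vehicle control wells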); details: HeLa MKP-3 transfected, phospho-Erk imaging KS statistic, at 10 µM, cells stimulated with TPA for 15 min
# [10] = target: Dual specificity protein phosphatase 6 (Homo sapiens) (UniProt Q16828); test: as above; details: HeLa MKP-3 transfected, phospho-Erk imaging KS statistic; at 10 µM; stronger effect = higher value; cells stimulated with TPA for 15 min
# [11] = target: Muscarinic acetylcholine receptor M4 (Homo sapiens) (UniProt P08173); test: compounds altering M4/GIRK thallium flux, either direction, primary screen, M4 allosteric agonist project, cell-based, HEK293 M4/GIRK, BTC-AM (AID 625;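 active = fluorescence slope after compound addition differing from the mean of all tested samples at 99.7% confidence, mostly higher but some lower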;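 note: thallium influx through GIRK channels coupled to M4 in HEK293 cells with BTC-AM dye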); details: at 10 µM, actives lie on both sides
# [12] = inhibitors of larval lipid processing in zebrafish, primary screen, whole organism, PED6 fluorescence, gall bladder and intestine (AID 686;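 active = a full or partial loss of lipid-probe fluorescence in the fish gall bladder, intestine or both, judged by eye; inactive = no fluorescence loss, or compound toxic to the fish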;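 note: larvae 5 to 7 days old with five fish per well; signal comes from phospholipase A2 cleavage of quenched PED6 carried via bile; overnight exposure to compound and PED6 before scoring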); details: Zebrafish larvae PED6 lipid processing, fluorescence scoring; screened at 20 µM (by protocol)
# [13] = inhibitors of Chlamydomonas gravitaxis, primary screen, whole organism, Chlamydomonas reinhardtii, WT vs cilia-less mutant, absorbance, 96-well (AID 463189;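 active = inhibition at or above 50% relative to wild type and mutant plate controls; inactive = inhibition below 50%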;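 note: 0% = wild type cc124 cells in DMSO and 100% = ciliumless bld1 mutant cells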); details: OD600 absorbance, 2 days, at 10 µM, stronger effect = higher value
# [14] = measured here: cell density z-score
# [15] = measured here: nuclear c-Myc green intensity z-score
# [16] = measured here: nuclear pErk red intensity z-score, stronger effect = higher value
# Voltage-gated potassium channel subunit beta-2 (Rattus norvegicus), sequence (P62483 whole entry, looked up): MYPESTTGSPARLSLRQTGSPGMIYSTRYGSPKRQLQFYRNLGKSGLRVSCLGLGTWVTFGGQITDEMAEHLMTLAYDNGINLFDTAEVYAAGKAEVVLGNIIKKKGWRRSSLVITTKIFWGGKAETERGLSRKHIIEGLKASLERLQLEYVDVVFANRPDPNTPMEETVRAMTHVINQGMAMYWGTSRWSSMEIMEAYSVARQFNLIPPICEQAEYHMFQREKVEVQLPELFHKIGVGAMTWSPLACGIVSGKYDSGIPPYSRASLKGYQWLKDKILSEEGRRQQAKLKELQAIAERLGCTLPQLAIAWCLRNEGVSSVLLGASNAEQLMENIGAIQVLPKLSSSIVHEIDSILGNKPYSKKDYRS
# Alpha-2C adrenergic receptor (Homo sapiens), sequence (P18825 whole entry, looked up): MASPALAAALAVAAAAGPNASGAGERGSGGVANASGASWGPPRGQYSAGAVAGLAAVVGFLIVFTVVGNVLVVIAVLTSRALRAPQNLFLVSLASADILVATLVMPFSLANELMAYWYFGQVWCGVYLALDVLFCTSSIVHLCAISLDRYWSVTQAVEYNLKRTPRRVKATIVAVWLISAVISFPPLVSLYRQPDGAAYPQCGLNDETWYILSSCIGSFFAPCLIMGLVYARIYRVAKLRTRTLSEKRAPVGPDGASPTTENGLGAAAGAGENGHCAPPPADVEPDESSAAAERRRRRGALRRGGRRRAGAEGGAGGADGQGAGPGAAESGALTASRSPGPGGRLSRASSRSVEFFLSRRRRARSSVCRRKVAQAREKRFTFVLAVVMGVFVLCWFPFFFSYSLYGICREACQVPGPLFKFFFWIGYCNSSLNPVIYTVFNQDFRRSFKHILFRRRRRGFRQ
# Muscarinic acetylcholine receptor M4 (Homo sapiens), sequence (P08173 whole entry, looked up): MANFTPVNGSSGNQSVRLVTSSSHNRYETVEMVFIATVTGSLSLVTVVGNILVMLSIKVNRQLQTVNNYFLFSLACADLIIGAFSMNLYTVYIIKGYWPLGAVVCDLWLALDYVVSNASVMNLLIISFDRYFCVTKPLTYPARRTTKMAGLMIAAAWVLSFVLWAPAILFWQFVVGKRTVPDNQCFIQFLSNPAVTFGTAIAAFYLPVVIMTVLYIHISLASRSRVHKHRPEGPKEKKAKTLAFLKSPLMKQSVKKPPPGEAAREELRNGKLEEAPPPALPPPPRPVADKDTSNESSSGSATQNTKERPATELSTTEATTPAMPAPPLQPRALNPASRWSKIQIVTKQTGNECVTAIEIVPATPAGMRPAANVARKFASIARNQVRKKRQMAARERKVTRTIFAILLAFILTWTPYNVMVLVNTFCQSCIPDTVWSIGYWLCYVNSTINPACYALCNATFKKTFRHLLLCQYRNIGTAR
# Dual specificity protein phosphatase 6 (Homo sapiens), sequence (Q16828 whole entry, looked up): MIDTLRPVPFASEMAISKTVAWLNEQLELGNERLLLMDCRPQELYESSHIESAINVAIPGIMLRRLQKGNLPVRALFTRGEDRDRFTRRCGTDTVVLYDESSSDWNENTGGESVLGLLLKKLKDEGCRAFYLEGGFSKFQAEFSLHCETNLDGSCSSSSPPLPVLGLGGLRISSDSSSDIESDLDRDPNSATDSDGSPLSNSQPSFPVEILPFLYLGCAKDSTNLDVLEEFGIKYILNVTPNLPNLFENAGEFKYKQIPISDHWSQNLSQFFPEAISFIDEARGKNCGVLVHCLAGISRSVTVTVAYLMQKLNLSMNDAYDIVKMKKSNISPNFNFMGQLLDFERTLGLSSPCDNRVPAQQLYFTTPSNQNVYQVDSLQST
Structure (SMILES),cell count [1],inhibition [1],inhibition of aggregation [2],nuclei count [2] [%],inhibition [3],nuclei count [3] [%],fluorescence slope [4],NADPH fluorescence slope [5],slope [6],inhibition [7],inhibition [8],"z-score [9, 14]","z-score [9, 15]","z-score [9, 16]",inhibition [10],fluorescence slope [11],outcome [12],inhibition [13]
COC(=O)c1ccccc1NC(=O)C1CC(=O)N(c2ccc(F)cc2)C1 (stereo not given),321,6.5% (inactive),-18.4% (inactive),115,-16.8% (inactive),134,-0.604 (inactive),-3.1e-05 (inactive),0.00375 (inactive),14.7% (inactive),5.83% (inactive),–,–,–,–,–,–,–
CC(=O)Nc1sc2c(c1CN1CCN(c3ccccn3)CC1)CCCC2,698,-14.6% (inactive),5.2% (inactive),95.6,54.3% (active),95.3,-0.517 (inactive),-3.7e-05 (inactive),0.00435 (inactive),6.55% (inactive),12.4% (inactive),–,–,–,–,–,–,–
Cn1ncc2nc[nH]c(=O)c21,709,2% (inactive),–,–,-49.9% (inactive),110,-0.579 (inactive),-3.5e-05 (inactive),–,–,–,-0.739,-0.543,1.26,5.95% (inactive),0.006 (inactive),inactive,30.9% (inactive)
CCOC(=O)C1CCN(c2c(NC3CCCc4ccccc43)c(=O)c2=O)CC1 (stereo not given),672,6.6% (inactive),-3.3% (inactive),86.1,-22.1% (inactive),98.7,-0.571 (inactive),-3e-05 (inactive),0.00585 (inactive),7.84% (inactive),29.9% (inactive),–,–,–,–,–,–,–
COc1ccccc1C(=O)N1CCN(C(=O)COc2cccc(C)c2)CC1,430,-5.5% (inactive),11.7% (inactive),94.2,-52.5% (inactive),102,-0.288 (inactive),-5.4e-05 (inactive),0.00401 (inactive),14% (inactive),23.5% (inactive),–,–,–,–,–,–,–
CCOC(=O)N1CCC(Nc2nc3ccccc3n3cnnc23)CC1,501,-6.9% (inactive),-21.2% (inactive),59.5,-35.1% (inactive),117,-0.581 (inactive),-8.8e-06 (inactive),0.00645 (inactive),7.19% (inactive),18.1% (inactive),–,–,–,–,–,–,–
COC(=O)c1c(-n2cnnn2)sc(C)c1C,504,-4.7% (inactive),–,–,–,172,-0.421 (inactive),-4.5e-05 (inactive),–,–,–,-0.751,1.91,1.76,-2.29% (inactive),0.00518 (inactive),inactive,-6.11% (inactive)
